Data taken from PubChem BioAssay (Tox21).
Values joined by “and” are separate entries in the source; they are usually repeats but may differ in a detail not shown here. Equal values may be shown once. Inconclusive results are not listed. More than one record can exist for a structure, and the calls need not agree. Active and inactive are the calls of the source. Unless noted, calls come from the whole dose curve; as a rule, active = well fitted curve in the direction sought with a large enough effect in the repeat runs; inconclusive = weak or mixed curves; inactive = no such curve, though single readings can be large; an effect the other way counts as inactive or inconclusive.

Legend:
[1] = qHTS assay to identify aromatase inhibitors - cell viability counter screen (AID 743084);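 note: cells stimulated with testosterone during compound exposure; nearly all actives have a fitted effect of over 55% in size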
[2] = target: Aryl hydrocarbon receptor (Homo sapiens) (UniProt P35869); test: qHTS assay to identify small molecule that activate the aryl hydrocarbon receptor (AhR) signaling pathway (AID 743085); note: nearly all actives have a fitted effect of over 15% in size; note: potency is the fitted concentration of half-maximal effect;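 for activation: HG2L7.5c1 human HepG2 liver cells with stably integrated DRE-driven firefly reporter; series mostly up to about 70 µM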
Aryl hydrocarbon receptor (Homo sapiens), sequence (P35869 whole entry, looked up): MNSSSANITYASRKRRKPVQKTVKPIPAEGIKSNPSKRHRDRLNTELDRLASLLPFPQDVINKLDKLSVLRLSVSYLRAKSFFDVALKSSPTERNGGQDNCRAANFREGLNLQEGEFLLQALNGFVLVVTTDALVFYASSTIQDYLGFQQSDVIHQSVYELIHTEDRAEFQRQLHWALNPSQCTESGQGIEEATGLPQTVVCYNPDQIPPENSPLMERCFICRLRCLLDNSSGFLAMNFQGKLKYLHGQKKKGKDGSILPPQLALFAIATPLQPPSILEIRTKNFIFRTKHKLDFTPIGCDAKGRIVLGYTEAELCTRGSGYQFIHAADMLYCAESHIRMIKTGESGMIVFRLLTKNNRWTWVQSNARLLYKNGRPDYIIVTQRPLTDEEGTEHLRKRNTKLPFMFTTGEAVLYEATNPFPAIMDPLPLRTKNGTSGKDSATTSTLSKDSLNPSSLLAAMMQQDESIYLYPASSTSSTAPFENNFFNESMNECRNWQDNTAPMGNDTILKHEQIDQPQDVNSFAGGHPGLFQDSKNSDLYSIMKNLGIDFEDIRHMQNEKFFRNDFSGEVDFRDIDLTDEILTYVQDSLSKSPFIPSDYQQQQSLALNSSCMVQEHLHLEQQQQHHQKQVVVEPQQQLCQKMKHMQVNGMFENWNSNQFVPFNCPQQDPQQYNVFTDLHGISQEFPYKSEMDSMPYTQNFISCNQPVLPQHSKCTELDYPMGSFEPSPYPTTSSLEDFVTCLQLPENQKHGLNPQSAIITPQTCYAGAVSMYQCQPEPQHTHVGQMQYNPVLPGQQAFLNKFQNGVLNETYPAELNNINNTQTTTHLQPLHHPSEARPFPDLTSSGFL
Procedure, shortened: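 HepG2 cells (HG2L7.5c1) stably carrying a firefly luciferase reporter driven by 20 dioxin responsive elements were exposed to compound for 24 h at 37C after a 5 h settling period; luminescence rise (ONE-Glo) indicated activation.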

[3] = qHTS assay to identify small molecule that activate the aryl hydrocarbon receptor (AhR) signaling pathway - cell viability counter screen (AID 743086);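 note: HepG2 liver cells carrying the AhR DRE luciferase reporter; series mostly up to about 70 µM; nearly all actives have a fitted effect of over 45% in size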
Procedure, shortened: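 HepG2-AhR-luc (HG2L7.5c1) cells, 4000/well, treated 24 h at 37 C with compound; viability measured as CellTiter-Fluor fluorescence after 30 min in the same wells as the luciferase read.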

[4] = qHTS assay for small molecule agonists of the antioxidant response element (ARE) signaling pathway (AID 743202; active = well fitted activation curve with a large enough effect in the signal ratio in the repeat runs, not every such curve was filed as active; the % refers to the signal ratio)
Procedure, shortened: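 Agonist mode reporter screen: HepG2 cells with ARE-controlled beta-lactamase are incubated with test compounds for 16 h at 37 C, and beta-lactamase activity is measured as fluorescence of cleaved B/G FRET substrate.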

[5] = qHTS assay for small molecule activators of the heat shock response signaling pathway - cell viability counter screen (AID 743209); note: nearly all actives have a fitted effect of over 50% in size
Procedure, shortened: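 Luminescence from CellTiter-Glo, added after the beta-lactamase FRET read, gave the viability signal. Cells were HSE-bla HeLa treated with DMSO-dissolved compounds for 5 h at 37 C following overnight plating.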

[6] = qHTS assay for small molecule activators of the heat shock response signaling pathway (AID 743210; active = well fitted activation curve with a large enough effect in the signal ratio in the repeat runs, with a control signal flat, not every such curve was filed as active; the % refers to the signal ratio;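 note: HeLa cells with beta-lactamase reporter driven by heat shock elements; series mostly up to about 63 µM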)
Procedure, shortened: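 Quantitative high-throughput format using an engineered HeLa line in which heat shock response elements drive beta-lactamase; after 5 h with compound, cells received a B/G FRET substrate and fluorescence was read.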

[7] = qHTS assay to identify small molecule agonists of the peroxisome proliferator-activated receptor delta (PPARd) signaling pathway - cell viability counter screen (AID 743211); note: nearly all actives have a fitted effect of over 55% in size
Procedure, shortened: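 PPARd-bla HEK293H cells (UAS-beta-lactamase reporter) were treated with compounds for 17 h at 37 C. Viability was then read in the same wells by CellTiter-Glo luminescence after 30 min at room temperature.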

[8] = target: Peroxisome proliferator-activated receptor delta (Homo sapiens) (UniProt Q03181); test: qHTS assay to identify small molecule agonists of the peroxisome proliferator-activated receptor delta (PPARd) signaling pathway (AID 743212; calls by dose curve)
Peroxisome proliferator-activated receptor delta (Homo sapiens), sequence (Q03181 whole entry, looked up): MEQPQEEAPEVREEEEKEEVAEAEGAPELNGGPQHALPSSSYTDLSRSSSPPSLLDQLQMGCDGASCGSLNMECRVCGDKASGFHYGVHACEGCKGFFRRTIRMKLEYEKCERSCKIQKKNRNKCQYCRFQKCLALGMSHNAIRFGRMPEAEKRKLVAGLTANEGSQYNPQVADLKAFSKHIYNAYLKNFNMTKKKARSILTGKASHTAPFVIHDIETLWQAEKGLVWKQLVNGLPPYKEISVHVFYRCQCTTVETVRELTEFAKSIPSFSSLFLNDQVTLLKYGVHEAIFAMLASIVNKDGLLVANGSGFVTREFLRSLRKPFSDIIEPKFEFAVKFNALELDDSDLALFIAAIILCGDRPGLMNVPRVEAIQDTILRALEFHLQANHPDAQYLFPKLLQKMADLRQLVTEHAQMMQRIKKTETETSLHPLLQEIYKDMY
Procedure, shortened: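 Quantitative high-throughput agonist screen in a HEK293H beta-lactamase reporter line under UAS control. Compounds in DMSO, at 37 C. Fluorescence read after 2 h with FRET substrate at room temperature.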

[9] = qHTS assay to identify small molecule antagonists of the peroxisome proliferator-activated receptor delta (PPARd) signaling pathway - cell viability counter screen (AID 743213); note: nearly all actives have a fitted effect of over 50% in size
Procedure, shortened: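 Same-well viability: cells pre-incubated 5 h, dosed with compound plus 300 nM L165041, kept 17 h at 37 C, FRET substrate 2 h RT, then CellTiter-Glo 30 min RT and luminescence.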

[10] = qHTS assay to identify small molecule agonists of the farnesoid-X-receptor (FXR) signaling pathway - cell viability counter screen (AID 743218); note: nearly all actives have a fitted effect of over 45% in size
Procedure, shortened: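 HEK 293T FXR-bla cells; 5 h pre-incubation, 16 h compound exposure at 37 C; LiveBLAzer substrate 2 h RT, then CellTiter-Glo 30 min RT, luminescence.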

[11] = qHTS assay to identify small molecule antagonists of the farnesoid-X-receptor (FXR) signaling pathway - cell viability counter screen (AID 743221; active = well fitted cell-killing curve with a large enough effect in the repeat runs, not every such curve was filed as active; note: nearly all actives have a fitted effect of over 50% in size)
Procedure, shortened: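 FXR-UAS-bla HEK 293T cells were treated with test compounds plus chenodeoxycholic acid (50 uM final) for 16 h at 37 C. Cell viability in the same wells was then read as CellTiter-Glo luminescence after 30 min at room temperature.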

[12] = target: Vitamin D3 receptor (Homo sapiens) (UniProt P11473); test: qHTS assay to identify small molecule agonists of the vitamin D receptor (VDR) signaling pathway (AID 743222; calls by dose curve)
Vitamin D3 receptor (Homo sapiens), sequence (P11473 whole entry, looked up): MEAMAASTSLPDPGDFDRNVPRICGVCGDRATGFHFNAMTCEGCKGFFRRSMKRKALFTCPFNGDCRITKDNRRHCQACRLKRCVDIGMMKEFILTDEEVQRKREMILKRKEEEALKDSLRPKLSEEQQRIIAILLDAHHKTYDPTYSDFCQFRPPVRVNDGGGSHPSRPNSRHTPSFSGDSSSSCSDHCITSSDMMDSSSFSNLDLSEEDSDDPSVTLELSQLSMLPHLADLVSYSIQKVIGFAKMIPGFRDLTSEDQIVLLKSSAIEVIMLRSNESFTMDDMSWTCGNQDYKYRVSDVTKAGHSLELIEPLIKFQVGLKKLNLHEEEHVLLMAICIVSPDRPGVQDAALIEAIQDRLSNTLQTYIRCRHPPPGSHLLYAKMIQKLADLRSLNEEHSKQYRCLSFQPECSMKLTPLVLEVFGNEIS
Procedure, shortened: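 VDR-bla cells, 2,000/well; 4 h preincubation 37C; cpd (DMSO) 16 h; LiveBLAzer B/G substrate 2 h RT; fluorescence intensity read.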

[13] = target: Peroxisome proliferator-activated receptor gamma (Homo sapiens) (UniProt P37231); test: qHTS assay to identify small molecule agonists of the peroxisome proliferator-activated receptor gamma (PPARg) signaling pathway (AID 743094; active = well fitted activation curve with a large enough effect in the signal ratio in the repeat runs, not every such curve was filed as active; the % refers to the signal ratio)
Peroxisome proliferator-activated receptor gamma (Homo sapiens), sequence (P37231 whole entry, looked up): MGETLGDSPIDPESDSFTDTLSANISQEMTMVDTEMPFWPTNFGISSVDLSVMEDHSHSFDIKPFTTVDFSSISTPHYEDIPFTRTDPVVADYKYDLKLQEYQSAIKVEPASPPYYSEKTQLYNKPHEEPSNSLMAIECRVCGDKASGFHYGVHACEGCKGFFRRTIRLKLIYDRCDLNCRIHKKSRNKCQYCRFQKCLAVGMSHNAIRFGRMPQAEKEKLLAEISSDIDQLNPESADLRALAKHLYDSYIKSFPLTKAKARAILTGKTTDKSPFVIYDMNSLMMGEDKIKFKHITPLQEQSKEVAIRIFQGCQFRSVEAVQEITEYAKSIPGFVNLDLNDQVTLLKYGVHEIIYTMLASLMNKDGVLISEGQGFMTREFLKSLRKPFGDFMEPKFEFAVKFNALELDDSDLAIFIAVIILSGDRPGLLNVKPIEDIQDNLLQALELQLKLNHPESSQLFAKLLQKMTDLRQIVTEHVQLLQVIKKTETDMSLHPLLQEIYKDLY
Procedure, shortened: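 Beta-lactamase FRET fluorescence was the read-out after a 1 h room-temperature substrate step, following 17 h compound treatment at 37C of HEK293H cells expressing a UAS-driven bla reporter responsive to PPARg.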

[14] = qHTS assay to identify small molecule antagonists of the peroxisome proliferator-activated receptor gamma (PPARg) signaling pathway - cell viability counter screen (AID 743194); note: nearly all actives have a fitted effect of over 55% in size
Procedure, shortened: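 Cytotoxicity counter screen in PPARg-bla HEK293H cells, same wells as reporter assay. Compounds plus 50 nM rosiglitazone (final) for 17 h at 37 C, then viability read by CellTiter-Glo luminescence.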

[15] = qHTS assay for small molecule agonists of the antioxidant response element (ARE) signaling pathway - cell viability counter screen (AID 743203; calls by dose curve; note: nearly all actives have a fitted effect of over 55% in size)
Procedure, shortened: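 HepG2 cells carrying ARE-driven beta-lactamase; 2,000 cells/well; 5 hrs plating; compound pinned from DMSO; 16 hrs 37C/5% CO2; CellTiter-Glo added; 30 min RT; luminescence.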

[16] = target: Peroxisome proliferator-activated receptor delta (Homo sapiens) (UniProt Q03181); test: qHTS assay to identify small molecule antagonists of the peroxisome proliferator-activated receptor delta (PPARd) signaling pathway (AID 743215; active = well fitted inhibition curve with a large enough effect in the signal ratio in the repeat runs, not every such curve was filed as active; the % refers to the signal ratio;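 note: cells stimulated with agonist L165041 at 300 nM final during compound exposure; series mostly up to about 62 µM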)
Procedure, shortened: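 Read-out is beta-lactamase FRET fluorescence, measured 2 h after substrate addition at room temperature. Beforehand, UAS-bla HEK293H cells carrying the PPARd reporter were exposed to compounds with L165041 at 300 nM final for 17 h at 37 C.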

[17] = target: Vitamin D3 receptor (Homo sapiens) (UniProt P11473); test: qHTS assay to identify small molecule antagonists of the vitamin D receptor (VDR) signaling pathway (AID 743223; active = well fitted inhibition curve with a large enough effect in the signal ratio in the repeat runs, not every such curve was filed as active; the % refers to the signal ratio)
Procedure, shortened: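 VDR-bla cells were plated, incubated 4 h at 37C, then given compound and 1alpha,25-dihydroxyvitamin D3 (3 nM final). After 16 h at 37C, LiveBLAzer B/G FRET substrate was added for 2 h at room temperature and fluorescence read.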

[18] = target: Bile acid receptor (Homo sapiens) (UniProt Q96RI1); test: qHTS assay to identify small molecule antagonists of the farnesoid-X-receptor (FXR) signaling pathway (AID 743217; active = well fitted inhibition curve with a large enough effect in the signal ratio in the repeat runs, not every such curve was filed as active; the % refers to the signal ratio)
Bile acid receptor (Homo sapiens), sequence (Q96RI1 whole entry, looked up): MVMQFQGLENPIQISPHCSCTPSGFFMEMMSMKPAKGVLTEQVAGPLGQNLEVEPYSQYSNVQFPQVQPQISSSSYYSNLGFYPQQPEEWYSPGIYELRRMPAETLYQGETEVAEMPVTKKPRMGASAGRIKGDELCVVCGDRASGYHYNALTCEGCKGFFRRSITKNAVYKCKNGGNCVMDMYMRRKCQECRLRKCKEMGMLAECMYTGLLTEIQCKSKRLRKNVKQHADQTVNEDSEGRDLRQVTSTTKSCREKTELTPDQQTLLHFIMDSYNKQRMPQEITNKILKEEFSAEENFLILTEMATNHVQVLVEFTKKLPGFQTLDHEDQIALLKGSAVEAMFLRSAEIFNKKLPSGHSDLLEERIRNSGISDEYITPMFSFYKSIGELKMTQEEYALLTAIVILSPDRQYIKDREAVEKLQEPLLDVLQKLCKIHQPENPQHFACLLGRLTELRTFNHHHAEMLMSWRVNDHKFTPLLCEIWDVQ
Procedure, shortened: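 HEK 293T FXR-UAS-bla, 5000 cells/well; compound + CDCA 50 uM final; 16 h, 37 °C; B/G FRET substrate 2 h RT; fluorescence.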

[19] = target: Bile acid receptor (Homo sapiens) (UniProt Q96RI1); test: qHTS assay to identify small molecule agonists of the farnesoid-X-receptor (FXR) signaling pathway (AID 743220; active = well fitted activation curve with a large enough effect in the signal ratio in the repeat runs, not every such curve was filed as active; the % refers to the signal ratio)
Procedure, shortened: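 Beta-lactamase reporter under UAS control in GeneBLAzer FXR HEK 293T cells (5000/well) measured with LiveBLAzer FRET substrate after 2 h at room temperature. Compound exposure lasted 16 h at 37C.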

[20] = target: Peroxisome proliferator-activated receptor gamma (Homo sapiens) (UniProt P37231); test: qHTS assay to identify small molecule antagonists of the peroxisome proliferator-activated receptor gamma (PPARg) signaling pathway (AID 743191; calls by dose curve; note: series mostly up to about 63 µM; nearly all actives have a fitted effect of over 30% in size)
Procedure, shortened: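 GeneBLAzer PPARg UAS-bla HEK293H cells, 5 h post-plating, exposed to compounds 17 h at 37C. LiveBLAzer B/G FRET substrate added for 1 h at room temperature; beta-lactamase reporter read by fluorescence intensity.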
% is set by controls: 0 for no effect and ±100 for the full control effect.

NC(=O)Nc1ccccc1
inactive: Potency [1] | Potency [2] | Potency [3] | Potency [4] | outcome [5] | outcome [6] | Potency [7] | outcome [8] | Potency [9] | Potency [10] | Potency [11] | outcome [12]

CCSC(=O)N(CC(C)C)CC(C)C
inactive: Potency [1] | Potency [2] | outcome [13] | outcome [14] | Potency [4] | Potency [15] | outcome [5] | outcome [6] | Potency [7] | outcome [8] | Potency [9] | Potency [16] | Potency [10] | Potency [11] | outcome [12] | outcome [17]

CO/N=C(/C(=O)N[C@@H]1C(=O)N2C(C(=O)OCOC(=O)C(C)(C)C)=C(C)CS[C@H]12)c1csc(N)n1
inactive: Potency [1] | Potency [2] | outcome [14] | Potency [4] | Potency [15] | outcome [5] | outcome [6] | Potency [7] | outcome [8] | Potency [9] | outcome [18] | Potency [10] | outcome [19] | Potency [11] | outcome [12]

CCCN1CCCC[C@H]1C(=O)Nc1c(C)cccc1C
inactive: Potency [1] | Potency [2] | outcome [13] | outcome [14] | Potency [4] | Potency [15] | outcome [5] | outcome [6] | Potency [7] | outcome [8] | outcome [18] | Potency [10] | outcome [19] | Potency [11] | outcome [17]

CO[Si](CCCOCC1CO1)(OC)OC (stereo not drawn)
inactive: Potency [1] | Potency [2] | outcome [13] | Potency [20] | outcome [14] | Potency [4] | outcome [5] | outcome [6] | Potency [7] | outcome [8] | Potency [9] | Potency [10] | outcome [19] | Potency [11] | outcome [12]

CCOC(=O)Nc1ccc(NCc2ccc(F)cc2)nc1N
inactive: Potency [1] | Potency [3] | outcome [13] | Potency [20] | outcome [14] | Potency [4] | Potency [15] | outcome [5] | outcome [6] | Potency [7] | Potency [9] | Potency [16] | Potency [10] | Potency [11] | outcome [12]

O=C(O)Cc1ccc(CCNS(=O)(=O)c2ccc(Cl)cc2)cc1
inactive: Potency [1] | Potency [2] | Potency [20] | outcome [14] | Potency [4] | Potency [15] | outcome [6] | Potency [7] | outcome [8] | Potency [9] | Potency [16] | outcome [18] | outcome [19] | Potency [11]

CCO/C([O-])=N/c1c[n+](N2CCOCC2)no1
inactive: Potency [1] | Potency [2] | outcome [14] | Potency [4] | Potency [15] | outcome [5] | outcome [6] | Potency [7] | outcome [8] | Potency [9] | Potency [16] | outcome [18] | Potency [10] | outcome [19] | Potency [11] | outcome [12] | outcome [17]

CCCCCCOC(=O)CCCCC(=O)OCCCCCC
inactive: Potency [1] | Potency [2] | outcome [13] | Potency [20] | outcome [14] | outcome [5] | outcome [6] | Potency [7] | outcome [8] | Potency [9] | outcome [18] | outcome [19] | Potency [11] | outcome [12]

NC(=O)c1ccc(N)cc1
inactive: Potency [1] | Potency [3] | outcome [13] | Potency [20] | outcome [14] | Potency [4] | Potency [15] | outcome [5] | outcome [6] | Potency [7] | Potency [9] | outcome [18] | Potency [10] | outcome [19] | Potency [11] | outcome [12] | outcome [17]

CCC(C)S (stereo not drawn)
inactive: activity change, negative = cytotoxicity [1] -1.89% [at 3.79 µM] | activation [2] 2.05% [at 3.79 µM] | activation [13] 4.65% [at 3.17 µM] | ratio activity, negative = inhibition [20] 25.6% [at 2.7 µM] | activity change, negative = cytotoxicity [14] -9.73% [at 2.7 µM] | activation [4] 1.05% [at 3.74 µM] | viability change, negative = cytotoxic [15] 9.9% [at 3.74 µM] | activity change, negative = cytotoxicity [5] -3.21% [at 2.7 µM] | activity change, negative = cytotoxicity [7] 2.23% [at 2.7 µM] | activation [8] -4.14% [at 2.7 µM] | viability change, negative = cytotoxic [9] 4.88% [at 2.83 µM] | activity change, negative = inhibition [18] 3.24% [at 2.69 µM] | viability change, negative = cytotoxic [10] 7.12% [at 2.7 µM] | activation [19] -0.872% [at 2.7 µM] | activity change, negative = cytotoxicity [11] 5.23% [at 2.69 µM] | activation [12] 12.2% [at 2.71 µM] | activity change, negative = inhibition [17] 0.31% [at 3.11 µM]

CN1CCCC1
inactive: Potency [1] | Potency [3] | outcome [13] | Potency [20] | Potency [4] | Potency [15] | outcome [5] | outcome [6] | Potency [7] | Potency [9] | outcome [18] | outcome [19] | Potency [11] | outcome [12]

CCCCOCCOCCOCc1cc2c(cc1CCC)OCO2
inactive and 18 µM (active): Potency [2]
inactive: Potency [1] | outcome [14] | Potency [4] | Potency [15] | outcome [5] | outcome [6] | Potency [9] | outcome [18] | Potency [10] | outcome [19] | Potency [11]

CC(=O)CC(C)C
inactive: Potency [1] | Potency [3] | outcome [13] | Potency [20] | outcome [14] | Potency [4] | Potency [15] | outcome [5] | Potency [7] | outcome [8] | Potency [9] | Potency [16] | outcome [18] | Potency [10] | outcome [19] | Potency [11] | outcome [12] | outcome [17]

COC(=O)c1cc(C(=O)OC)cc(S(=O)(=O)O)c1
inactive: Potency [1] | Potency [2] | outcome [13] | Potency [20] | outcome [14] | Potency [15] | outcome [6] | Potency [7] | outcome [8] | Potency [9] | Potency [16] | outcome [18] | Potency [10] | outcome [19] | Potency [11] | outcome [12] | outcome [17]

CC(C)(O)C(=O)c1ccccc1
inactive: Potency [1] | Potency [2] | outcome [13] | Potency [20] | outcome [14] | Potency [4] | outcome [5] | outcome [6] | Potency [7] | outcome [8] | outcome [18] | Potency [10] | outcome [19] | Potency [11] | outcome [12]
